{"source": "PubChem BioAssay"}
{"experiment": "modulators of CIT2-GFP expression in yeast, confirmation, S. cerevisiae, GFP fusion, cherry picks, mother/daughter gates (AID 2274)", "details": "S. cerevisiae CIT2-GFP strain, flow cytometry, 3 h; measured here: mother cell gate; at 10 µM; stronger effect = higher value", "units": {"GFP response, % of DMSO": "%"}}
{"compound": "Cc1ccc(C(=O)OCC(=O)Nc2ccccc2Sc2ccccc2)cc1C", "GFP response, % of DMSO": 105}
{"compound": "CCCCCCc1cc2cc(-c3nnc(-c4ccccc4OC)o3)c(=O)oc2cc1O", "GFP response, % of DMSO": 98.2}
{"compound": "O=C(OCn1ncc(Br)c(Br)c1=O)c1ccc(F)cc1", "GFP response, % of DMSO": 92.1}
{"compound": "CSc1ccc(-c2cc(=O)c3ccccc3o2)cc1", "GFP response, % of DMSO": 84.8}
{"compound": "c1cc2c(cc1C1CCCCC1)c1c3n2CCCNC3CCC1", "note": "(centres undefined)", "GFP response, % of DMSO": 98.7}
{"compound": "CCOC(=O)C1(CCCc2ccccc2)CCN(C(=O)c2cc(C)nn2CC)CC1", "GFP response, % of DMSO": 101}
{"compound": "Cn1cnnc1SCC(=O)Nc1nc(-c2ccc(F)cc2)cs1", "GFP response, % of DMSO": 102}
{"compound": "O=C1C=C(c2ccccc2)C(=O)N1Nc1ccccc1", "GFP response, % of DMSO": 78.3}
{"compound": "S=C(Sc1ccc(Cl)cc1)Sc1ccc(Cl)cc1", "GFP response, % of DMSO": 107}
{"compound": "O=C(O)c1ccc(N/N=C/c2c(F)cccc2Cl)cc1", "GFP response, % of DMSO": 94.5}
{"compound": "Cc1ccc(-c2csc(NC(=O)c3ccno3)n2)cc1", "GFP response, % of DMSO": 99.3}
{"compound": "Cc1nn(C)cc1C(C)NC(=O)c1cc(COc2ccc(F)c(F)c2)on1", "note": "(centres undefined)", "GFP response, % of DMSO": 97.7}
{"compound": "CN(O)/C=c1/ccc2c(n1)C(=O)C=CC=2", "GFP response, % of DMSO": 161}
{"compound": "CCOc1ccc(S(=O)(=O)n2ccnc2C)cc1", "GFP response, % of DMSO": 104}
{"compound": "CCCCN(CC)S(=O)(=O)c1ccc(C(=O)Nc2nnc(-c3ccccc3Cl)o2)cc1", "GFP response, % of DMSO": 98.5}
{"compound": "Oc1c(CN2CCCCC2)cc(Br)c2cccnc12", "GFP response, % of DMSO": 91}
{"compound": "O=C(O)c1ccc(N/N=C/C(Br)=C/c2ccccc2)cc1", "GFP response, % of DMSO": 85.1}
{"compound": "Cc1ccc(NC(=O)COc2ccc(Br)cc2C)cc1", "GFP response, % of DMSO": 95.6}
{"compound": "CCCn1c(=O)c(C(=O)Nc2ccccc2C(=O)OCC)c(O)c2ccccc21", "GFP response, % of DMSO": 100}
{"compound": "N#C/C(C(=O)Nc1ccc(Cl)cc1)=C(/S)Nc1ccccc1", "GFP response, % of DMSO": 105}
{"compound": "CN1/C(=C\\C(=O)c2cccc(S(=O)(=O)N3CCCCC3)c2)C(C)(C)c2ccccc21", "GFP response, % of DMSO": 98.5}
{"compound": "CCn1c(=O)c(C(=O)NCc2ccc(OC)cc2)c(O)c2ccccc21", "GFP response, % of DMSO": 100}
{"compound": "C/C(=N/NS(=O)(=O)c1ccccc1)c1ccc(NC(=O)C(F)(F)F)cc1", "GFP response, % of DMSO": 93.3}
{"compound": "CS(=O)(=O)c1nc(-c2ccccc2)cc(C(F)(F)F)n1", "GFP response, % of DMSO": 86.9}
{"compound": "CCOc1ccc(/C=C/C(=O)c2c(O)cc(C)oc2=O)cc1", "GFP response, % of DMSO": 92.6}
{"compound": "CCCc1[nH]nc2c1C(c1cccnc1)C(C#N)=C(N)O2", "note": "(centres undefined)", "GFP response, % of DMSO": 99.7}
{"compound": "O=C1CC(Sc2nnc(-c3ccccc3)o2)C(=O)N1c1ccccc1", "note": "(centres undefined)", "GFP response, % of DMSO": 93.4}
{"compound": "O=C(NNC(=O)C1CCCCC1)C(=O)NC1CCCCC1", "GFP response, % of DMSO": 104}
{"compound": "Cc1ccc(/C(C#N)=C\\c2ccc(N3CCOCC3)o2)cc1", "GFP response, % of DMSO": 99.3}
{"compound": "N/C(Cc1ccc(Cl)c(Cl)c1)=N\\OC(=O)c1cccs1", "GFP response, % of DMSO": 159}
{"compound": "Cn1cc([N+](=O)[O-])c(C(=O)Nc2nc(-c3ccc(Cl)cc3)cs2)n1", "GFP response, % of DMSO": 99.3}
{"compound": "CCCOc1ccc(C(=O)NNC(=S)NC(=O)c2ccccc2)cc1", "GFP response, % of DMSO": 108}
{"compound": "COc1ccc(N2C(=O)c3cccc4cccc(c34)C2=O)nn1", "GFP response, % of DMSO": 91.2}
{"compound": "Clc1ccc(OCCn2cnc3ccccc32)c(Cl)c1", "GFP response, % of DMSO": 84.3}
{"compound": "N#C/C(=C\\c1ccccn1)c1nc2ccccc2s1", "GFP response, % of DMSO": 496}
{"compound": "COc1ccc(S(=O)(=O)NCC(=O)N(CC(=O)NCc2ccco2)Cc2ccc(F)cc2)cc1", "GFP response, % of DMSO": 101}
{"compound": "Cc1cc(OCc2ccc(C(=O)NN=C3CCCC3)cc2)ccc1Cl", "GFP response, % of DMSO": 89.1}
{"compound": "CCCCC(=O)NNC(=S)NC(=O)c1ccc(C)cc1", "GFP response, % of DMSO": 110}
{"compound": "Cc1ccc(N2C(=O)C3C4C=CC(CNC(=S)Nc5ccc(F)cc5)(O4)C3C2=O)cc1", "note": "(centres undefined)", "GFP response, % of DMSO": 110}
